Experimental data taken from PubChem BioAssay (NCATS).
Inconclusive results are not listed. Activity calls are given as the source filed them. The call rests on the fitted dose curve; in most records, active means well fitted cell-killing curve with a large enough effect; inconclusive means small, poorly fitted or top-dose-only effect, or effect the other way; inactive means flat fitted curve, though single readings scatter.

How the values were obtained:
Experiment in all cases: Primary qHTS to identify gynecologic anti-cancer compounds using libraries of approved drugs and bioactive compounds (AID 1345084); further: nearly all actives have a fitted effect of over 55% in size
C33A = conditions: Gynecologic cancer cell panel viability, ATPlite luminescence, 48 h; series mostly up to 57.5 µM
Method in brief: (§1)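 Cells, 1,000 per well, were allowed to settle for 16 h at 37 C before compound addition. Five concentrations were tested for 48 h, and viability was read by ATPlite luminescence after 15 min at room temperature.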

CAOV3 = conditions: Gynecologic cancer cell panel viability, ATPlite luminescence, 48 h; series mostly up to 57.5 µM
Method in brief: as §1

CASKI = conditions: Gynecologic cancer cell panel viability, ATPlite luminescence, 48 h; series mostly up to 57.5 µM
Method in brief: as §1

Es-2 = conditions: Gynecologic cancer cell panel viability, ATPlite luminescence, 48 h; series mostly up to 57.5 µM
Method in brief: as §1

HeLa = conditions: Gynecologic cancer cell panel viability, ATPlite luminescence, 48 h; series mostly up to 57.5 µM
Method in brief: as §1

Hek293T = conditions: Gynecologic cancer cell panel viability, ATPlite luminescence, 48 h, control line for the selectivity index; series mostly up to 57.5 µM
Method in brief: as §1

JEG-3 = conditions: Gynecologic cancer cell panel viability, ATPlite luminescence, 48 h; series mostly up to 57.5 µM
Method in brief: as §1

OV90 = conditions: Gynecologic cancer cell panel viability, ATPlite luminescence, 48 h; series mostly up to 57.5 µM
Method in brief: as §1

PA-1 = conditions: Gynecologic cancer cell panel viability, ATPlite luminescence, 48 h; series mostly up to 57.5 µM
Method in brief: as §1

SKOV3 = conditions: Gynecologic cancer cell panel viability, ATPlite luminescence, 48 h; series mostly up to 57.5 µM
Method in brief: as §1

Tov-21-G = conditions: Gynecologic cancer cell panel viability, ATPlite luminescence, 48 h; series mostly up to 57.5 µM
Method in brief: as §1

Tov112D = conditions: Gynecologic cancer cell panel viability, ATPlite luminescence, 48 h; series mostly up to 57.5 µM
Method in brief: as §1
On the % scale 0 is the no-effect control and ±100 the full control effect.

CO[C@@H]1COCC[C@@H]1N[C@@H]1CC[C@@](C(=O)N2CCc3ncc(C(F)(F)F)cc3C2)(C(C)C)C1
inactive: Potency (C33A) | Potency (CAOV3) | Potency (CASKI) | Potency (Es-2) | Potency (HeLa) | Potency (Hek293T) | Potency (JEG-3) | Potency (OV90) | Potency (PA-1) | Potency (SKOV3) | Potency (Tov-21-G) | Potency (Tov112D)

O=C(/C=C/c1ccc(O)c(O)c1)OCc1ccccc1O[C@@H]1O[C@H](CO)[C@@H](O)[C@H](O)[C@H]1O
inactive: Potency (C33A) | Potency (CAOV3) | Potency (CASKI) | Potency (Es-2) | Potency (HeLa) | Potency (Hek293T) | Potency (JEG-3) | Potency (OV90) | Potency (PA-1) | Potency (SKOV3) | Potency (Tov-21-G) | Potency (Tov112D)

C[C@H]1CC[C@@]2(OC1)O[C@H]1CC3C4CC=C5C[C@H](O)C[C@@H](O[C@@H]6O[C@@H](C)[C@H](O)[C@@H](O)[C@H]6O[C@@H]6O[C@@H](C)[C@H](O)[C@@H](O)[C@H]6O)[C@]5(C)C4CC[C@]3(C)[C@H]1[C@@H]2C (some centres undefined)
inactive: Potency (C33A) | Potency (CAOV3) | Potency (CASKI) | Potency (Es-2) | Potency (HeLa) | Potency (Hek293T) | Potency (JEG-3) | Potency (OV90) | Potency (PA-1) | Potency (SKOV3) | Potency (Tov-21-G) | Potency (Tov112D)

O=C1C[C@@H](c2ccc(O)cc2)Oc2cc(O)ccc21
inactive: Potency (C33A) | Potency (CAOV3) | Potency (CASKI) | Potency (Es-2) | Potency (HeLa) | Potency (Hek293T) | Potency (JEG-3) | Potency (OV90) | Potency (PA-1) | Potency (SKOV3) | Potency (Tov-21-G) | Potency (Tov112D)

CC12CCC3c4ccc(O)cc4CCC3C1CCC2OC1OC(C(=O)O)C(O)C(O)C1O (centres undefined)
inactive: Potency (C33A) | Potency (CAOV3) | Potency (CASKI) | Potency (Es-2) | Potency (HeLa) | Potency (Hek293T) | Potency (JEG-3) | Potency (OV90) | Potency (PA-1) | Potency (SKOV3) | Potency (Tov-21-G) | Potency (Tov112D)

COc1c(C(CC(C)C)OC(C)=O)ccc(Oc2c(O)cc(C)cc2/C=C/C(C)=O)c1C(=O)O (centres undefined)
inactive: Potency (C33A) | Potency (CAOV3) | Potency (CASKI) | Potency (Es-2) | Potency (HeLa) | Potency (Hek293T) | Potency (JEG-3) | Potency (OV90) | Potency (PA-1) | Potency (SKOV3) | Potency (Tov-21-G) | Potency (Tov112D)

COc1c(C)c2c(c(O)c1C/C=C(\C)CC/C=C(\C)CCC(=O)O)C(=O)OC2
inactive: Potency (C33A) | Potency (CAOV3) | Potency (CASKI) | Potency (Es-2) | Potency (HeLa) | Potency (Hek293T) | Potency (JEG-3) | Potency (OV90) | Potency (PA-1) | Potency (SKOV3) | Potency (Tov-21-G) | Potency (Tov112D)

C[C@H]1[C@H](C)CC[C@]2(C(=O)O)CC[C@]3(C)C(=CC[C@@H]4[C@@]5(C)C[C@@H](O)[C@H](O)[C@@](C)(CO)[C@@H]5CC[C@]43C)[C@H]12
inactive: Potency (C33A) | Potency (CAOV3) | Potency (CASKI) | Potency (Es-2) | Potency (HeLa) | Potency (Hek293T) | Potency (JEG-3) | Potency (OV90) | Potency (PA-1) | Potency (SKOV3) | Potency (Tov-21-G) | Potency (Tov112D)

COC(=O)CC[C@@H](C)[C@H]1CC[C@H]2[C@@H]3CC(=O)[C@H]4C[C@H](OC(C)=O)CC[C@]4(C)[C@H]3CC[C@]12C
inactive: Potency (C33A) | Potency (CAOV3) | Potency (CASKI) | Potency (Es-2) | Potency (HeLa) | Potency (Hek293T) | Potency (JEG-3) | Potency (OV90) | Potency (PA-1) | Potency (SKOV3) | Potency (Tov-21-G) | Potency (Tov112D)

CN1C(=O)c2ccccc2NC(=O)[C@]12O[C@@H]2c1cccc(O)c1
inactive: Potency (C33A) | Potency (CAOV3) | Potency (CASKI) | Potency (Es-2) | Potency (HeLa) | Potency (Hek293T) | Potency (JEG-3) | Potency (OV90) | Potency (PA-1) | Potency (SKOV3) | Potency (Tov-21-G) | Potency (Tov112D)

CC1(C)CCC2(C(=O)OC3OC(COC4OC(CO)C(O)C(O)C4O)C(O)C(O)C3O)CCC3(C)C(=CCC4C5(C)CCC(O)C(C)(C(=O)O)C5CCC43C)C2C1O (centres undefined)
inactive: activity change, negative = cytotoxicity (C33A) 2.23% [at 11.6 µM] | activity change, negative = cytotoxicity (CAOV3) 3.42% [at 11.6 µM] | activity change, negative = cytotoxicity (CASKI) 3.04% [at 11.6 µM] | activity change, negative = cytotoxicity (Es-2) 4.39% [at 11.6 µM] | activity change, negative = cytotoxicity (HeLa) -15.3% [at 11.6 µM] | activity change, negative = cytotoxicity (Hek293T) 4.46% [at 11.6 µM] | activity change, negative = cytotoxicity (JEG-3) -2.36% [at 11.6 µM] | activity change, negative = cytotoxicity (OV90) 0.278% [at 11.6 µM] | activity change, negative = cytotoxicity (PA-1) -2.93% [at 11.6 µM] | activity change, negative = cytotoxicity (SKOV3) 21% [at 11.6 µM] | activity change, negative = cytotoxicity (Tov-21-G) 0.669% [at 11.6 µM] | activity change, negative = cytotoxicity (Tov112D) -1.2% [at 11.6 µM]

CC1CCC2C(C)(C)C(O)CCC2(C)C12Cc1c(O)cc3c(c1O2)CN(C(CCC(N)=O)C(=O)O)C3=O (centres undefined)
inactive: Potency (C33A) | Potency (CAOV3) | Potency (CASKI) | Potency (Es-2) | Potency (HeLa) | Potency (Hek293T) | Potency (JEG-3) | Potency (OV90) | Potency (PA-1) | Potency (SKOV3) | Potency (Tov-21-G) | Potency (Tov112D)
